From PubChem BioAssay (NCI)
The panel holds about 83,000 compounds, 20% with a hit somewhere; the sample as a whole holds those more often.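 Note: values are percent growth. 100 is the growth of untreated cells, values between 100 and 0 indicate rising inhibition; between -100 and 0 indicates cell death.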 Active and inactive are the calls of the source. Rule for the calls: active = growth percent below 10; inactive = the rest.

Assays:
Experiment in all cases: NCI-60 one-dose screen, 48 h (100 = growth as untreated, 0 = no growth, -100 = all killed)
Conditions in all cases: 10 µM unless noted
[1] = test system: DU-145 prostate
[2] = test system: K-562 leukemia
[3] = test system: MALME-3M melanoma
[4] = test system: MDA-MB-231 breast
[5] = test system: RXF 393 renal
[6] = test system: SF-268 CNS
[7] = test system: SF-295 CNS
[8] = test system: SF-539 CNS
[9] = test system: UACC-257 melanoma
[10] = test system: M14 melanoma
[11] = test system: HCT-15 colon
[12] = test system: SNB-75 CNS
[13] = test system: SNB-19 CNS
[14] = test system: U251 CNS
[15] = test system: PC-3 prostate
[16] = test system: SK-MEL-5 melanoma
[17] = test system: UACC-62 melanoma
[18] = test system: LOX IMVI melanoma
[19] = test system: SK-MEL-28 melanoma
[20] = test system: HT29 colon

Measured: growth

COc1cccc(C(=O)NCCNc2cc(-c3cn(-c4ccccc4)nc3-c3cccc(OC)c3)ccn2)c1
inactive: [1] 64% | [2] 32.4% | [3] 81% | [4] 62.1% | [5] 74.2% | [6] 68.9% | [7] 58.3% | [8] 87.3% | [9] 46.9% | [10] 51.3% | [11] 41.8% | [12] 74.5% | [13] 78% | [14] 48.4% | [15] 25.4% | [16] 39.3% | [17] 55.1% | [18] 62.1% | [19] 80.2%

CCCCCCCCCCCC(c1ccccc1)[N+](C)(C)C (centres undefined)
active: [3] 5.27% | [5] -61% | [12] -15.3% | [15] -18.8% | [16] -80.1% | [17] 6.22% | [18] -36.8%
inactive: [1] 39.8% | [2] 19% | [4] 21.1% | [6] 13.2% | [7] 55.1% | [8] 15.8% | [9] 20% | [10] 11.2% | [11] 93.4% | [13] 25.2% | [14] 18.3% | [19] 31.6%

COc1cc(N=Nc2ccc(N)cc2)c(OC)cc1N=Nc1ccccc1.[Cl][Zn][Cl]
inactive: [1] 118% | [2] 104% | [3] 74.1% | [4] 84.6% | [5] 114% | [6] 96.5% | [7] 116% | [8] 87.9% | [9] 109% | [10] 101% | [11] 91.2% | [12] 80.9% | [13] 105% | [14] 104% | [15] 90.7% | [17] 92.2% | [18] 88%

COc1cc2ncn3c(=O)c4c5c(sc4nc3c2cc1OC)CCCC5
inactive: [1] 105% | [2] 146% | [3] 89.8% | [4] 90.6% | [5] 105% | [6] 94.3% | [7] 101% | [8] 99.2% | [9] 119% | [10] 91.2% | [11] 99.9% | [12] 85.1% | [13] 93.2% | [14] 98.7% | [15] 87.6% | [16] 102% | [17] 93.4% | [18] 98.6%

Cc1c2c(c(C)c3c1oc1cc(O)ccc13)C(=O)N(CCN1CCCCC1)C2=O
active: [2] 3.97%
inactive: [1] 68.4% | [3] 100% | [4] 83% | [5] 87.1% | [6] 73.4% | [7] 102% | [8] 91.6% | [9] 110% | [10] 91.7% | [11] 95.4% | [12] 87.3% | [13] 88.9% | [14] 86.4% | [15] 83.8% | [16] 96% | [17] 99.2% | [18] 95.4%

Cc1ccc(C(=O)COc2cccc(/C=C3\Oc4ccccc4C3=O)c2)cc1
inactive: [1] 123% | [2] 75.8% | [3] 106% | [4] 83.1% | [5] 94.5% | [6] 120% | [7] 120% | [8] 103% | [9] 129% | [10] 101% | [11] 105% | [12] 104% | [13] 99.4% | [14] 99.7% | [15] 101% | [16] 123% | [17] 73.2% | [18] 104% | [19] 135%

COc1nc2c(c(=O)n1C)CN(c1ccccc1)C(=O)CN2C
inactive: [1] 66.3% [100 µM] | [2] 55.2% [100 µM] | [3] 74.3% [100 µM] | [4] 47.5% [100 µM] | [5] 60.4% [100 µM] | [6] 63.4% [100 µM] | [7] 50.7% [100 µM] | [8] 60.8% [100 µM] | [9] 73.6% [100 µM] | [10] 68% [100 µM] | [11] 52.7% [100 µM] | [12] 45% [100 µM] | [13] 57.4% [100 µM] | [14] 62.6% [100 µM] | [15] 37.7% [100 µM] | [16] 48.4% [100 µM] | [17] 43.9% [100 µM] | [18] 70.3% [100 µM] | [19] 90.4% [100 µM]

COC(=O)c1c2c(c(C)[n+]([O-])c1C)C(=O)C(NCc1ccc(F)c(Cl)c1)=CC2=O
active: [2] 5.87% | [3] -93.5% | [4] 2.68% | [6] 9.33% | [8] 3.31% | [9] -69.3% | [10] -19.6% | [11] 8.29% | [13] 7.17% | [14] -20.4% | [15] 5.89% | [16] -71.6% | [17] -42% | [18] 9.57%
inactive: [1] 36.2% | [5] 36.2% | [7] 39% | [12] 109%

CC(=O)n1c(-c2ccc(Cl)cc2)nc2c(c1=O)C(c1ccc(Cl)cc1)c1sc3c(Cl)cccc3c1O2 (centres undefined)
active: [1] 2.09% | [2] -0.184% | [4] -28.8% | [5] -25.4% | [6] -0.0873% | [7] -20% | [8] -63.2% | [10] -39.3% | [11] -37.4% | [12] -22% | [14] -37.7% | [15] 4.54% | [16] -17.7% | [17] 3.42% | [18] -33.8%
inactive: [3] 51.8% | [9] 21.3% | [13] 14.2% | [19] 18%

COc1ccc(C2CC(c3cccc(OC)c3)=NN2C(=O)c2cc(OC)c(OC)c(OC)c2)cc1 (centres undefined)
active: [1] -24.7% | [2] 5.93% | [7] 7.64% | [8] -16% | [16] -3.53%
inactive: [3] 37.7% | [4] 33.6% | [5] 23.4% | [6] 41.4% | [9] 65% | [10] 16.5% | [11] 30.9% | [12] 22.3% | [13] 28.5% | [14] 35.5% | [15] 25.7% | [17] 37.9% | [18] 35.5% | [19] 56.2%

CC/C=C\C[C@H](O)C/C=C1/C(=O)C=C[C@@H]1C/C=C\CCCC(=O)OC
active: [2] 2.74% | [3] 9.07% | [5] -19.6% | [7] -1.98% | [8] 7.57% | [9] -17.5% | [10] -1.46% | [11] -20.3% | [14] -72.8% | [15] -11.3% | [16] -84.7% | [17] -40.3% | [18] -76.9% | [19] -34.3%
inactive: [1] 20.2% | [4] 11.9% | [6] 15.1% | [12] 57.8% | [13] 35.2%

COc1ccc(CN2C(=O)C(Cl)=C(Nc3cccc(C(F)(F)F)c3)C2=O)cc1
active: [8] 7.41%
inactive: [1] 84.9% | [2] 27.9% | [3] 52.1% | [4] 46.6% | [5] 23.6% | [6] 33.7% | [7] 38.1% | [9] 54.9% | [10] 63.5% | [11] 34.8% | [12] 66.9% | [13] 44.7% | [14] 28.2% | [15] 19.2% | [16] 63.3% | [17] 58.1% | [18] 25.2% | [19] 55.2%

CC1=C([Se]CC(OC(=O)CC[Se]c2ccccc2)C(=O)NCCCCCC(=O)OCc2ccccc2)C(=O)c2ccccc2C1=O (centres undefined)
active: [3] -31.3% | [6] 4.54% | [7] -7.86% | [16] -24.9%
inactive: [1] 22.1% | [2] 39.5% | [4] 32.3% | [5] 35% | [8] 15.3% | [9] 35.9% | [11] 50.1% | [20] 41.2% | [12] 56.2% | [13] 31% | [14] 12.7% | [15] 30.7% | [17] 41.6% | [18] 10.3% | [19] 21.7%

COc1ccc(N=Nc2ccc(O)c(=O)cc2)cc1
active: [2] 2.95% | [3] 9.91% | [8] -5.77% | [9] 7.51% | [12] 8.47% | [16] -23.3% | [17] -54% | [18] -38.8% | [19] 5.78%
inactive: [1] 19.3% | [4] 17.5% | [5] 29.7% | [6] 22.3% | [7] 10.2% | [11] 16.4% | [20] 33.1% | [13] 15.1% | [14] 12.8% | [15] 36.6%

Oc1ccc(CN2CCC(N3CCOCC3)CC2)c2cccnc12
inactive: [1] 29.3% | [2] 12.9% | [4] 31% | [5] 13.1% | [6] 32.3% | [8] 13.6% | [11] 17.7% | [20] 103% | [12] 32% | [13] 17.6% | [14] 16.9% | [15] 15.3% | [17] 12.9% | [18] 15.2% | [19] 39.5%
active: [3] -0.979% | [7] 5.68% | [9] 7.47% | [16] -45.8%

COc1ccc(-c2nc(SCC(=O)Nc3nc(-c4ccccc4)cs3)[nH]c(=O)c2C#N)cc1
inactive: [1] 118% | [2] 93.5% | [3] 90.1% | [4] 95.1% | [5] 96.6% | [6] 95.9% | [7] 96.3% | [8] 103% | [9] 109% | [11] 109% | [20] 115% | [12] 70.4% | [13] 109% | [14] 103% | [15] 86% | [16] 102% | [17] 92.1% | [18] 92.9% | [19] 104%
